Source: PubChem BioAssay

Experiment: small-molecule microarray binders of probe aShh, primary screen, biochemical, biotinylated probe, 635/667 nm fluorescence (AID 1114);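 also: probe is biotin-labelled aShh protein from a stem cell growth factor screen; measures binding of labelled protein to compounds printed on the slide; score merges feature fluorescence at 667 nm with signal-to-noise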
Conditions: higher = more signal

**Q.** With `[N-]=[N+]=Nc1ccccc1C[C@]1(C(=O)NCCN2CCOCC2)N=C(c2ccc(OCCCO)cc2)O[C@H]1c1ccccc1` as the compound, how does the composite z-score read?
**A.** Its composite z-score is 0.123.

**Q.** With `CCOC(=O)C[C@H]1[C@H](OC(=O)c2ccc(-c3ccccc3)cc2)[C@@H](NC(=O)c2ccc3ccccc3c2)c2cc(OCCCO)ccc2N1C(=O)Cc1ccc(OC)cc1` as the compound, how does the composite z-score read?
**A.** Its composite z-score is 0.151.

**Q.** For `CC(C)(C)OC(=O)CC[C@@]1(C(=O)O)N=C(c2ccc(OCCCO)cc2)O[C@@H]1c1ccccc1N=[N+]=[N-]`, which composite z-score is on record?
**A.** Its composite z-score is 0.309.

**Q.** For `O=C1C[C@]2(c3ccc([N+](=O)[O-])cc3)C(=O)N(CC(F)(F)F)c3cc(CO)ccc3[C@H]2N1CC12CC3CC(CC(C3)C1)C2`, which composite z-score is on record?
**A.** Its composite z-score is -0.229.

**Q.** For `O=C1OCCC=C[C@H]2OC34C=CCN(c5ccc6ccccc6c5)C(=O)[C@H]3N(CCCCCO)C(=O)[C@@H]4C12` (stereo not given in full), which composite z-score is on record?
**A.** The composite z-score was -0.0011.

**Q.** For `Cc1cc(C)c(C(O)C2C=CC3C(=O)N(c4ccccc4)C(=O)C3N2Nc2ccc(C#N)cc2)c(C)c1` (stereo not given), which composite z-score is on record?
**A.** The composite z-score was -0.0793.

**Q.** With `C=C[C@@H](COC(C)=O)N(Cc1ccccc1[N+](=O)[O-])S(=O)(=O)c1ccc(Br)cc1` as the compound, how does the composite z-score read?
**A.** The composite z-score was -0.0192.

**Q.** With `COCCOC(=O)N1C(=O)[C@@]2(c3cc(C#Cc4ccc(OC)cc4)ccc31)[C@H](C(=O)N1CCN(c3ncccn3)CC1)[C@H]1C(=O)O[C@H](c3ccccc3)[C@H](c3ccccc3)N1[C@@H]2c1ccc(O)cc1` as the compound, how does the composite z-score read?
**A.** Its composite z-score is -0.138.

**Q.** For `CCOC(=O)C[C@H]1[C@H](OC(=O)c2ccc(-c3ccccc3)cc2)[C@@H](NC(=O)c2ccc(-c3ccccc3)cc2)c2cc(OCCCO)ccc2N1C(=O)Cc1ccc(OC)cc1`, which composite z-score is on record?
**A.** The composite z-score was -0.366.

**Q.** With `COC(=O)[C@@]1(Cc2ccccc2)[C@H]2c3cc(C(=O)N4CCCC4)n(C)c3C[C@H]2CN1C(=O)c1ccccc1` as the compound, how does the composite z-score read?
**A.** The composite z-score was -0.2.

**Q.** With `COC(=O)[C@@]1(Cc2ccccc2N=[N+]=[N-])COC(c2ccc(OCCCO)cc2)=N1` as the compound, how does the composite z-score read?
**A.** Its composite z-score is 0.333.

**Q.** For `CC(C)C(=C=CC[C@@H](O)c1ccccc1OCCO)C[C@@H](O)c1ccccn1`, which composite z-score is on record?
**A.** The composite z-score was -0.0553.

**Q.** For `O=C(O)[C@H]1C[C@H]2C(=O)NCC(=O)N2[C@H]1c1ccc(O)cc1`, which composite z-score is on record?
**A.** The composite z-score was -0.214.

**Q.** Which composite z-score does the source give for `C=CC[C@]1(C(=O)N2CCOCC2)N=C(c2ccc(OCCCO)cc2)O[C@H]1c1ccccc1` here?
**A.** Its composite z-score is 0.218.

**Q.** For `COc1cc(C(O)C2C=CC3C(=O)N(c4ccccc4)C(=O)C3N2Nc2ccc(C#N)cc2)cc(OC)c1OC` (stereo not given), which composite z-score is on record?
**A.** Its composite z-score is 0.214.

**Q.** Which composite z-score does the source give for `O=C1O[C@H](c2ccccc2)[C@H](c2ccccc2)N2[C@H]1[C@@H](C(=O)Nc1nc3ccccc3s1)[C@]1(C(=O)Nc3ccccc31)[C@H]2c1ccc(O)cc1` here?
**A.** Its composite z-score is -0.138.

**Q.** Which composite z-score does the source give for `O=C1O[C@@H](c2ccccc2)[C@@H](c2ccccc2)N2[C@@H](c3ccc(O)cc3)[C@]3(C(=O)Nc4ccc(C#CC5(O)CCCCCC5)cc43)[C@@H](C(=O)N3CCCCCCC3)[C@H]12` here?
**A.** The composite z-score was 2.73.

**Q.** Which composite z-score does the source give for `O=C1C=CC(=O)[C@@H]2CC(COc3ccccc3)=C3[C@@H](CCc4ccccc4)OB(O)C[C@@H]3[C@H]12` here?
**A.** Its composite z-score is 0.0121.

**Q.** Which composite z-score does the source give for `CCOC(=O)C1=CCC(C(C)(C)C)N(S(=O)(=O)c2ccc(C)cc2)C1` (stereo not given) here?
**A.** Its composite z-score is -0.532.

**Q.** With `CCOC(=O)C1=CCC(c2ccc([N+](=O)[O-])cc2)N(S(=O)(=O)c2ccc(C)cc2)C1` (stereo not given) as the compound, how does the composite z-score read?
**A.** Its composite z-score is 0.138.

**Q.** With `NCCCCCCNC(=O)[C@H]1C[C@H]2C(=O)NCC(=O)N2[C@H]1c1cccc(OCCO)c1` as the compound, how does the composite z-score read?
**A.** The composite z-score was 0.199.

**Q.** With `NC(=O)NCC#Cc1ccc2c(c1)[C@]1(C(=O)N2)[C@H](C(=O)NC[C@H](O)c2ccccc2)[C@H]2C(=O)O[C@H](c3ccccc3)[C@H](c3ccccc3)N2[C@@H]1c1ccc(O)cc1` as the compound, how does the composite z-score read?
**A.** Its composite z-score is 0.456.

**Q.** With `O=C1N(CCS(=O)(=O)c2ccccc2)Cc2ccccc2[C@H]2OC(c3ccc(OCCCO)cc3)=N[C@@]12CCS(=O)(=O)c1ccccc1` as the compound, how does the composite z-score read?
**A.** The composite z-score was 0.0348.

**Q.** Which composite z-score does the source give for `O=C1C2C=CC(C(O)c3ccc(F)cc3)N(Nc3ccccc3)C2C(=O)N1c1ccccc1` (stereo not given) here?
**A.** The composite z-score was -0.289.

**Q.** Which composite z-score does the source give for `CCOC(=O)C1=C[C@@H](CC)N(S(=O)(=O)c2ccc(C)cc2)[C@H]1c1ccccc1` here?
**A.** The composite z-score was -0.0709.

**Q.** With `COc1ccc(CCNC(=O)[C@@]2(c3ccc([N+](=O)[O-])cc3)CC(=O)N(CC34CC5CC(CC(C5)C3)C4)[C@@H]2c2ccc(CO)cc2)cc1` as the compound, how does the composite z-score read?
**A.** Its composite z-score is 0.2.

**Q.** Which composite z-score does the source give for `CCC[C@@H]1C=C(C(=O)O)[C@H](c2ccc(C)cc2)N1S(=O)(=O)c1ccc(C)cc1` here?
**A.** Its composite z-score is 0.0815.

**Q.** Which composite z-score does the source give for `[N-]=[N+]=NCc1ccccc1[C@H]1OC(c2ccc(OCCCO)cc2)=N[C@@]1(CCS(=O)(=O)c1ccccc1)C(=O)N1CCOCC1` here?
**A.** Its composite z-score is 0.356.

**Q.** Which composite z-score does the source give for `O=C/C=C/c1ccc2c(c1)OCO2` here?
**A.** Its composite z-score is -0.35.

**Q.** With `COc1ccc(C(O)C2C=CC3C(=O)N(C)C(=O)C3N2Nc2ccccc2)cc1OCc1ccccc1` (stereo not given) as the compound, how does the composite z-score read?
**A.** The composite z-score was -0.221.

**Q.** With `C=C(CCCC)/C(=C/C[C@H](OC(C)=O)c1ccc(CO)o1)c1cnc2ccccc2c1` as the compound, how does the composite z-score read?
**A.** The composite z-score was 0.292.

**Q.** With `COCCOC(=O)N1C(=O)[C@@]2(c3cc(C#CCCO)ccc31)[C@H](c1ccccc1OCCO)N1[C@H](c3ccccc3)[C@H](c3ccccc3)OC(=O)[C@H]1[C@@H]2C(=O)N1CCN(c2ncccn2)CC1` as the compound, how does the composite z-score read?
**A.** Its composite z-score is 0.141.

**Q.** For `CCCCC(O)C1C=CC2C(=O)N(C3CCCCC3)C(=O)C2N1Nc1ccc(OC)cc1` (stereo not given), which composite z-score is on record?
**A.** Its composite z-score is 0.13.

**Q.** With `COCCOC(=O)N1C(=O)[C@@]2(c3cc(C#CCNC(N)=O)ccc31)[C@H](c1ccc(OCCO)cc1)N1[C@H](c3ccccc3)[C@H](c3ccccc3)OC(=O)[C@H]1[C@@H]2C(=O)N1CCc2cc(OC)c(OC)cc2C1` as the compound, how does the composite z-score read?
**A.** The composite z-score was -0.0035.

**Q.** For `COc1ccc([Si](C)(C)[C@H]2[C@H](CC(=O)N(CCO)Cc3ccccc3)O[C@@]3(C(=O)N(Cc4cccc(N5CCC5=O)c4)c4ccccc43)[C@@H]2C)cc1`, which composite z-score is on record?
**A.** Its composite z-score is -0.0793.
